Measured values published in PubChem BioAssay (EPA / NIEHS).
Where “and” joins values, the source holds several entries; their conditions need not be identical. Equal values may be shown once. Records with an inconclusive call do not appear. Some structures have more than one record in an assay (separate samples or runs), and their calls can disagree. Calls of active or inactive are those of the source. The calls were made as follows, unless noted: active = hit-call score of the fitted dose curve at least 0.9, where 1 is the maximum; inactive = score below 0.9.

Tests used:
[1] = CCTE_Deisenroth_5AR_NBTE_donor: CCTE's 5alpha-reductase NanoBRET Target Engagement Assay […], Deisenroth Lab (AID 2284319); settings: actives raise or lower the signal
Summary of the method: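 In this secondary endpoint, donor luminescence from SRD5A2-NanoLuc in transfected HEK293T flags artifacts. Test chemical (10 nM - 29.9 uM) is present five hours, tracer the last two; mock-tracer wells run plate-matched; data fitted bidirectionally against DMSO.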

[2] = CCTE_Deisenroth_5AR_NBTE_acceptor: CCTE's 5alpha-reductase NanoBRET Target Engagement Assay - Autofluorescence Screen, Deisenroth Lab (AID 2284321); settings: actives raise or lower the signal;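 also: compound fluorescence in the acceptor channel under 460 nm excitation flags autofluorescence artifacts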
Summary of the method: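 HEK293T cell-based NanoBRET assay read 5 h after dosing; this acceptor channel serves as an autofluorescence artifact screen. Chemicals at nominal 100 uM were scanned in three independent runs (n=3), excitation 460 nm. Fitting was bidirectional versus DMSO baseline.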

[3] = IUF_NPC2b_neuronal_migration_120hr: Leibniz Research Institute for Environmental Medicine (IUF) 120-hour Neural Progenitor Cell Migration Assay for Neuron Migration (NPC2b) (AID 2284300)
Summary of the method: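 Primary human fetal cortex neural progenitor spheres (0.3 mm) plated on poly-D-lysine/laminin in N2 differentiation medium, exposed 120 h with half-medium refresh at day 3. TUBB3-stained neuron distance from sphere core, normalized to radial glia migration, versus DMSO.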

[4] = IUF_NPC3_neuronal_differentiation_120hr: Leibniz Research Institute for Environmental Medicine (IUF) 120-hour Neuronal Differentiation Assay (NPC3) (AID 2284301)
Summary of the method: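 Neuronal differentiation of primary human neural progenitors measured by high-content imaging: percent TUBB3+ of Hoechst+ nuclei within migrated area at 120 h, seven-point serial dilution plus solvent control, gain or loss relative to DMSO.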

[5] = IUF_NPC4_neurite_length_120hr: Leibniz Research Institute for Environmental Medicine (IUF) 120-hour Neuronal Morphology Assay for Neurite Length (NPC4) (AID 2284302)
Summary of the method: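 Neurons from differentiating human fetal neural progenitor spheres are scored for average neurite length after five days of compound exposure. Fitting uses DMSO as negative control.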

[6] = IUF_NPC5_oligodendrocyte_differentiation_120hr: Leibniz Research Institute for Environmental Medicine (IUF) 120-hour Oligodendrocyte Differentiation Assay (NPC5) (AID 2284304; active = hit-call score of the fitted dose curve at least 0.9, where 1 is the maximum;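 also: primary human fetal neural progenitor spheres plated to migrate and differentiate; share of O4-positive cells among Hoechst nuclei found by CNN image analysis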)
Summary of the method: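 Primary human fetal (GW 16-19) neural progenitor spheres (0.3 mm) plated on poly-D-lysine/laminin in N2 differentiation medium, exposed from day 0 for 120 h with half-medium refresh at day 3; O4-positive cells as percent of Hoechst nuclei, CNN-identified, versus DMSO.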

[7] = IUF_NPC4_neurite_area_120hr: Leibniz Research Institute for Environmental Medicine (IUF) 120-hour Neuronal Morphology Assay for Neurite Area (NPC4) (AID 2284305; active = hit-call score of the fitted dose curve at least 0.9, where 1 is the maximum)
Summary of the method: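 Endpoint at 120 h: automated imaging of TUBB3/Hoechst-stained differentiating human neural progenitor spheres, neurite area per neuron from skeletonization. DMSO solvent control, not above 0.1%, set the baseline; medium was half-replaced on day 3.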

[8] = IUF_NPC2-5_cytotoxicity_72hr: Cytotoxicity Assessment at 72 hours in the Leibniz Research Institute for Environmental Medicine (IUF) Neural Progenitor Cell Migration and Differentiation Assay for Cytotoxicity (NPC2-5) (AID 2284306; active = hit-call score of the fitted dose curve at least 0.9, where 1 is the maximum;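 also: LDH release into supernatant measured by resorufin fluorescence marking membrane damage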)
Summary of the method: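 Primary human neural progenitor spheres migrate and differentiate on laminin. Compound is present from the start of differentiation, with DMSO kept at or below 0.1%. At 72 h, supernatant LDH is quantified fluorometrically, with values fitted in the positive direction.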

[9] = IUF_NPC2-5_cytotoxicity_120hr: Cytotoxicity Assessment at 120 hours in the Leibniz Research Institute for Environmental Medicine (IUF) Neural Progenitor Cell Migration and Differentiation Assay (NPC2-5) (AID 2284307; active = hit-call score of the fitted dose curve at least 0.9, where 1 is the maximum)
Summary of the method: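 Human fetal neural progenitor spheres (0.3 mm, GW 16-19 cortex) were plated on poly-D-lysine/laminin in N2 differentiation medium and exposed for 120 h, with half-medium refresh at day 3. LDH release into supernatant was read by resorufin fluorescence.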

[10] = IUF_NPC2-5_cell_number_120hr: Cell Number Assessment at 120 hours in the Leibniz Research Institute for Environmental Medicine (IUF) Neural Progenitor Cell Migration and Differentiation Assay (NPC2-5) (AID 2284308);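 also: count of Hoechst-stained nuclei in migration zone around plated human neural progenitor spheres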
Summary of the method: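 Primary human fetal neural progenitor spheres (GW 16-19, 0.3 mm) plated on poly-D-lysine/laminin in N2 differentiation medium, exposed from day 0 for 120 h with half-medium refresh at day 3; Hoechst-positive nuclei counted in migration area versus DMSO control.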

[11] = IUF_NPC2-5_viability_120hr: Viability Assessment at 120 hours in the Leibniz Research Institute for Environmental Medicine (IUF) Neural Progenitor Cell Migration and Differentiation Assay (NPC2-5) (AID 2284312)
Summary of the method: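 Human fetal (GW 16-19) neural progenitor spheres of 0.3 mm were plated on poly-D-lysine/laminin in N2 differentiation medium and exposed from day 0 for 120 h, with half-medium refresh at day 3. Viability was read as alamar blue resazurin-to-resorufin fluorescence against DMSO.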

CD69, CD69 (gene 969) = assay: BSK_LPS_CD69: BioMAP Diversity Plus: LPS Assay for CD69 Biomarker Activity (AID 2284303); settings: primary human HUVEC with PBMC
Summary of the method: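 CD69 surface levels were read by ELISA after 24 h chemical treatment of an LPS-stimulated HUVEC plus PBMC co-culture; positive-direction fit against DMSO vehicle.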

TTR (gene 7276) = assay: CCTE_GLTED_hTTR_0.5uM: CCTE's human Transthyretin (hTTR) Inhibition Assay, with 0.5uM TTR, Great Lakes Toxicology and Ecology Division (GLTED) Lab (AID 2284320)
Summary of the method: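 Probe (ANSA) displacement from 0.5 uM human transthyretin was followed by fluorescence (ex 380, em 475) after a 2 h incubation with chemical. Activity was scored as signal loss and fitted positively relative to DMSO.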

IYD (gene 389434) = assay: CCTE_GLTED_hIYD: CCTE's human Iodotyrosine Deiodinase (xIYD) Inhibition Assay, Great Lakes Toxicology and Ecology Division (GLTED) Lab (AID 2284317; active = hit-call score of the fitted dose curve at least 0.9, where 1 is the maximum;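 also: cell-free human IYD enzyme made in baculovirus insect cells; iodide freed from monoiodotyrosine measured by cerium arsenite color change at 420 nm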)
Summary of the method: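 In the IYD assay, iodide released from MIT by insect-cell-expressed human enzyme was quantified after 3 h via Sandell-Kolthoff rate at 420 nm, with plate-wise normalization to MNT and solvent controls.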

[12] = CCTE_Mundy_HCI_iCellGluta_NOG_NeuriteLength: CCTE's Neurite Outgrowth Assay in iCellGluta cells for Neurite Length, Mundy Lab (AID 2284318; active = hit-call score of the fitted dose curve at least 0.9, where 1 is the maximum)
Summary of the method: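 Automated high-content imaging of betaIII-tubulin (Alexa Fluor-488) and Hoechst-stained cells gave neurite length, normalized to the DMSO baseline.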

Measured: AC50

O=[N+]([O-])c1ccc(O)cc1
inactive: [1] | [2]

CN1CCC[C@H]1c1cccnc1
not listed: [1] | [2] | CD69, CD69 (gene 969) | TTR (gene 7276) | IYD (gene 389434) | [12]
inactive: all other assays above

FC(F)(I)C(F)(F)C(F)(F)C(F)(F)C(F)(F)C(F)(F)I
active: CD69, CD69 (gene 969) 4.49 µM and 40.5 µM and 53.2 µM | TTR (gene 7276) 1.91 µM and 1.88 µM
inactive: CD69, CD69 (gene 969)

COCC(C)OCC(C)O (stereo not given)
inactive: [1] | [2]

CCCCCCCCCCCCCC[N+](C)(C)C
active: IYD (gene 389434) 88.3 µM | [1] 42.7 µM | [2] 26.2 µM

CC#C[C@]1(O)CC[C@H]2[C@@H]3CCC4=CC(=O)CCC4=C3[C@@H](c3ccc(N(C)C)cc3)C[C@@]21C
inactive: [3] | [4] | [5] | [6] | [7] | [8] | [9] | [10] | [11] | [12]
active: [12] 50 µM

COCC(C)O (stereo not given)
inactive: [1] | [2]

CCN(CC)CCNc1ccc(CNC=O)c2sc3ccc(OC)cc3c(=O)c12
inactive: [1] | [2]

C[C@@H]1C[C@H]2[C@@H]3CCC4=CC(=O)C=C[C@]4(C)[C@@]3(F)[C@@H](O)C[C@]2(C)[C@@]1(O)C(=O)COP(=O)(O)O
inactive: CD69, CD69 (gene 969)
